Source: PubChem BioAssay (NCATS)
“And” between values parts separate entries of the source, which are not always exact repeats. Equal values may be shown once. Records with an inconclusive call do not appear. The source made the active and inactive calls. Unless noted, calls follow the shape of the dose curve; as a rule, active = well fitted curve in the direction sought with a large enough effect; inconclusive = small, poorly fitted or top-dose-only effect, or another doubt; inactive = no such curve, though single readings can be large; an effect the other way counts as inactive or inconclusive.

Experiments:
[1] = Cell Viability - MRC5 (AID 434; calls by dose curve;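 also: potency is read from the fitted curve at half-maximal effect; cells exposed to compound for 40 hours at 37 °C; potency reflects cytotoxicity seen as loss of intracellular ATP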); conditions: MRC5 lung fibroblast viability, qHTS
Procedure, shortened: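 qHTS cytotoxicity in human lung fibroblast MRC5 cells; 40 hr treatment, 37 °C; cellular ATP by luciferase luminescence; DMSO = 0%, 100 uM tamoxifen = 100% inhibition; Hill-fit AC50.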

[2] = Cell Viability - HUV-EC-C (AID 542); conditions: HUV-EC-C endothelial cell viability, qHTS; series mostly up to 92.2 µM;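 also: cells exposed to compound for 40 hours; % is scaled to controls: 0 for no effect and ±100 for the full control effect; nearly all actives have a fitted effect of over 35% in size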
Procedure, shortened: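 Decrease in cellular ATP, quantified by luciferase luminescence, reflects toxicity in normal human vascular endothelial HUV-EC-C cells given compound for 40 hr in complete culture medium. Values are AC50s from concentration-response curves.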

[3] = Cellular Toxicity (caspase-3) HepG2 (AID 654); conditions: HepG2 caspase-3 activation, luminescence; series mostly up to 92.2 µM;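 also: cells exposed to compound for 16 hours before reading; 0% = DMSO alone and 100% = caspase signal from 100 µM tamoxifen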
Procedure, shortened: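 qHTS, HepG2, 1500 cells/well, complete medium; cpd 16 h 37 °C; Caspase-Glo 3/7, 20 min RT; lum. Norm: DMSO vs 100 uM tamoxifen; AC50 Hill fit.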

[4] = Cellular Toxicity (caspase-3) HUV-EC-C (AID 656); conditions: HUV-EC-C cells, caspase-3 activation (apoptosis); series mostly up to 92.2 µM
Procedure, shortened: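 HUV-EC-C endothelial cells, 1000/well, were pre-incubated 5 hr at 37°C, then exposed to compounds for 16 hr at 37°C. Caspase-Glo 3/7 luminescence was read after 20 min at room temperature. AC50 came from Hill fits, normalized to DMSO and 100 uM tamoxifen.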

[5] = Cellular Toxicity (caspase-3) SHSY5Y (AID 657); conditions: SH-SY5Y caspase-3 activation; series mostly up to 91.7 µM
Procedure, shortened: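 SH-SY5Y human neuroblastoma cells (1500/well) were treated with compounds for 16 h at 37 °C, then Caspase-Glo 3/7 luminescence was read after 1 h at room temperature. Data normalized to DMSO and 10 uM staurosporine; AC50 from Hill fits.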

[6] = Cellular Toxicity (caspase-3) BJ (AID 658); conditions: BJ fibroblasts, luminescence; Potency: caspase-3 activation; series mostly up to 91.7 µM
Procedure, shortened: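 Readout: Caspase-Glo 3/7 luminescence increase in BJ cells after 16 hr treatment at 37 °C. Staurosporine and tamoxifen served as positive controls; AC50 values came from Hill modelling of data normalized to DMSO and 10 uM staurosporine.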

[7] = Cellular Toxicity (caspase-3) MRC-5 (AID 659); conditions: MRC-5 cells, luminescence, normalized: DMSO 0%, 10 µM staurosporine 100%; series mostly up to 91.7 µM
Procedure, shortened: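 Concentration-dependent caspase 3/7 activation is measured in human normal lung fibroblasts (MRC-5) following 16-hour treatment. AC50 values come from standard Hill-equation modeling of luminescence normalized to DMSO and 10 uM staurosporine.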

[8] = Cellular Toxicity (caspase-3) Mesangial (AID 660); conditions: mesangial cells, normalized: DMSO 0%, 100 µM tamoxifen 100%; series mostly up to 91.7 µM;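 also: combined caspase 3 and 7 activity read by Caspase-Glo luminescence; cells exposed to compound for 16 h before the caspase read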
Procedure, shortened: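 Concentration-response qHTS: compound-induced rise in caspase 3/7 luminescence in human mesangial cells after 16 h, normalized to DMSO and 100 uM tamoxifen controls.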

[9] = Cellular Toxicity (caspase-3) H-4-II-E (AID 663); conditions: H-4-II-E rat hepatoma; Potency: caspase-3 activation; series mostly up to 92.2 µM;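 also: cells exposed to compound for 16 hr before readout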
Procedure, shortened: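 Apoptosis induction is scored as increased luminescence from caspase 3/7 substrate cleavage in rat hepatoma H-4-II-E cells exposed to compound for 16 hr. Activity is scaled between DMSO and 100 uM tamoxifen.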

[10] = Cellular Toxicity (caspase-3) Hek293 (AID 664); conditions: HEK293 caspase-3 activation, DMSO = 0%, 100 µM tamoxifen = 100%; at 92.2 µM (top of the series);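 also: cells exposed to compound for 16 h at 37 °C before readout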
Procedure, shortened: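 Activation of caspase-3/7 is measured as increased luminescence from cleaved peptide-aminoluciferin substrate in HEK293 cells treated 16 hours at 37 °C. AC50 values come from Hill-equation fits of concentration-response data.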

[11] = Cellular Toxicity (caspase-3) N2a (AID 665); conditions: N2a cells, luminescence, normalized: DMSO 0%, 10 µM staurosporine 100%; series mostly up to 92.2 µM;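 also: compound exposure lasted 16 h at 37 °C before readout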
Procedure, shortened: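 Plated mouse neuroblastoma N2a cells received titrated compounds for 16 h in complete medium. Caspase activity was then detected with a peptide-aminoluciferin luminescent reagent.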

[12] = Cellular Toxicity (caspase-3) NIH 3T3 (AID 666); conditions: NIH 3T3 caspase-3 activation, apoptosis/toxicity, 0% DMSO, 100% is 100 µM tamoxifen; series mostly up to 92.2 µM;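 also: caspase signal read after 16 h compound exposure; 0% = DMSO basal and 100% = 100 µM tamoxifen stimulation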
Procedure, shortened: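 Concentration-response qHTS in NIH 3T3 mouse fibroblasts scores caspase-3/7 activation as rising luminescence after 16 hr compound exposure. Signals are scaled between DMSO-only and 100 uM tamoxifen.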

[13] = Cellular Toxicity (caspase-3) Renal Proximal Tubule (AID 667); conditions: renal proximal tubule cells, primary cells freshly taken from rat; Potency: caspase-3 activation; series mostly up to 91.7 µM;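 also: cells exposed to compound for 16 hours at 37 °C before detection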
Procedure, shortened: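 Primary rat proximal tubule cells, 1000/well, 5 h plating at 37 °C, then compound 16 h at 37 °C. Caspase-Glo 3/7 reagent, 1 h RT, luminescence. Normalized to DMSO (basal) and 10 uM staurosporine (100%); Hill-fit AC50.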

[14] = MultiTox-Fluor Cytotoxicity Assay - LYMP1-003 - Live Cells (AID 962); conditions: LYMP1-003 lymphoblastoid cells, MultiTox-Fluor live-cell protease fluorescence; series mostly up to 92.2 µM;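 also: 0% = DMSO only and full loss = 92 µM tetraoctylammonium bromide; cytotoxic hits lower the live-cell protease signal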
Procedure, shortened: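 Cells plated at 2500 per well and incubated 5 hr; compounds added and incubated 16 hr at 37 C; MultiTox-Fluor reagent added for 60 min at room temperature; fluorescence of liberated AFC measured at 405/510 nm.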

[15] = Cell Viability - LYMP2-003 (AID 965); conditions: LYMP2-003 lymphoblastoid cell viability; series mostly up to 92.2 µM;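 also: cells exposed to compounds for 24 h before reading; 0% = DMSO only and full effect = 92 µM tetraoctylammonium bromide; nearly all actives have a fitted effect of over 50% in size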
Procedure, shortened: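 Human lymphoblastoid cells (2500/well) were pre-incubated 5 hr at 37 C, then exposed to compounds over a concentration range for 24 hr at 37 C. Intracellular ATP was read by CellTiter-Glo luminescence; AC50 came from Hill-equation fits.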

[16] = qHTS Assay for Identification of Small Molecule Inducers of Hypoxia Response (AID 2120; active = well fitted curve in the direction sought with a large enough effect in the signal ratio, with a control signal flat, not every such curve was filed as active; the % refers to the signal ratio; also: 0% is about no effect); conditions: hypoxia response reporter cells, beta-lactamase ratio readout; series mostly up to 104 µM
Procedure, shortened: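 Induction of beta-lactamase reporter activity was measured in CellSensor HRE-bla ME-180 cells after 17 h compound treatment at 37 degrees C, using CCF4 substrate and the 460nm/530nm emission ratio to derive AC50 values.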

[17] = molecular target: Peroxisome proliferator-activated receptor alpha (Homo sapiens) (UniProt Q07869); assay: qHTS assay for small molecule agonists of the peroxisome proliferator-activated receptor alpha (PPARalpha) signaling pathway (AID 651778); conditions: PathHunter PPARalpha complementation, chemiluminescence, 6 h; max response: active compounds read high; also: % of control where 0% means no effect
Peroxisome proliferator-activated receptor alpha (Homo sapiens), sequence (Q07869 whole entry, looked up): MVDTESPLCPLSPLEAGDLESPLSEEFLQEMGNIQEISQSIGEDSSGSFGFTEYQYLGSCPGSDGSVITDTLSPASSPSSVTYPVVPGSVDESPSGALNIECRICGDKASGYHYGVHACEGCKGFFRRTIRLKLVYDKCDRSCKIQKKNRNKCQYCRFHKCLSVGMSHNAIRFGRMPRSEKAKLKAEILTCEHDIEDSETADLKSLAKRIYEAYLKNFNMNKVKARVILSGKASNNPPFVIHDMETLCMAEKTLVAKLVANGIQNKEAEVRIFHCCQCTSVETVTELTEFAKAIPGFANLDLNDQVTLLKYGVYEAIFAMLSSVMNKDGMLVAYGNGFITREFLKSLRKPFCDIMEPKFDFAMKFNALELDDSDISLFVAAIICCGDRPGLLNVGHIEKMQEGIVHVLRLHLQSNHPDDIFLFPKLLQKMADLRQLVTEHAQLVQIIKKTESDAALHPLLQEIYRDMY
Procedure, shortened: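 Chemiluminescence from complemented enzyme reported PPARalpha activation in cells after 6 hr of compound treatment at 37 C. The detection reagent was incubated for 60 min at room temperature, and compounds were scored as agonists.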

[18] = qHTS assay for small molecule agonists of the antioxidant response element (ARE) signaling pathway measured by Nrf2-dependant transcriptional activity - cell viability counter screen (AID 720653; active = well fitted curve in the direction sought with a large enough effect in the repeat runs; an effect the other way counts as inactive or inconclusive; also: % is scaled to controls: 0 for no effect and ±100 for the full control effect); conditions: ARE-bla HepG2 viability, CellTiter-Glo ATP luminescence, 16 h; max response: active compounds read low
Procedure, shortened: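 Cytotoxicity counter screen: intracellular ATP quantified by CellTiter-Glo luminescence in the same ARE-bla HepG2 plates, after 16 h compound exposure and a 2 h beta-lactamase substrate step.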

[19] = qHTS assay for cell viability of HEK293 cells (AID 743288); conditions: ATP luminescence (CellTiter-Glo), 18 h; max response: active compounds read low; also: % is scaled to controls: 0 for no effect and ±100 for the full control effect; nearly all actives have a fitted effect of over 50% in size
Procedure, shortened: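 Parental HEK293 cells were seeded at 2,000 cells/well, rested at least 5 h at 37 C, then exposed to compounds in DMSO for 18 h at 37 C. Viability was read as ATP-dependent luciferase luminescence after 30 min at room temperature.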

[20] = qHTS assay for cell viability of the p53RE-bla HCT-116 cell line (AID 743292); conditions: p53RE-bla HCT-116 viability, ATP luminescence, 16 h; series mostly up to 95 µM; also: % is scaled to controls: 0 for no effect and ±100 for the full control effect; nearly all actives have a fitted effect of over 55% in size
Procedure, shortened: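 Viability of compound-treated p53RE-bla HCT-116 cells is taken from ATP-dependent luciferase luminescence. Treatment lasts 16 h at 37 C after a 5 h settling period; detection follows 30 min at room temperature.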

CC(=O)OCc1ccc2c(c1)OCO2
inactive: Potency [1] > 92 µM | Potency [2] | Potency [3] | Potency [4] | Potency [5] | Potency [6] | outcome [7] | outcome [8] | Potency [9] | caspase-3 activation [10] -3.09% | outcome [11] | outcome [12] | Potency [13] | Potency [14] | Potency [15] | Potency [16] | max response [17] -4.72% | max response [18] -6.13% | max response [19] -6.03% | Potency [20]

Cc1cc(=O)oc2cc(O)cc(O)c12
inactive: Potency [1] > 92 µM | Potency [2] | Potency [3] | Potency [4] | Potency [5] | Potency [6] | outcome [7] | outcome [8] | Potency [9] | caspase-3 activation [10] -0.488% | outcome [11] | outcome [12] | Potency [13] | Potency [14] | Potency [15] | Potency [16] | max response [17] 0.255% | max response [18] 0.736% | max response [19] -8.02% | Potency [20]

O=C(OCc1ccccc1)c1ccccc1O
inactive: Potency [1] > 92 µM | Potency [2] | Potency [3] | Potency [4] | Potency [5] | Potency [6] | outcome [7] | outcome [8] | Potency [9] | caspase-3 activation [10] -1.91% | outcome [11] | outcome [12] | Potency [13] | Potency [14] | Potency [15] | Potency [16] | max response [17] -2.61% and -0.719% | max response [18] 4.39% and 10% | max response [19] 9.47% and -5.04% | Potency [20]

CC(=O)OC(C(=O)c1ccccc1)c1ccccc1 (stereo not given)
inactive: Potency [1] > 92 µM | Potency [2] | Potency [3] | Potency [4] | Potency [5] | Potency [6] | outcome [7] | outcome [8] | Potency [9] | caspase-3 activation [10] -0.138% | outcome [11] | outcome [12] | Potency [13] | Potency [14] | Potency [15] | Potency [16] | max response [17] -5.41% | max response [18] -8.03% | max response [19] -11.3% | Potency [20]

c1ccc2ncccc2c1
inactive: Potency [1] > 92 µM | Potency [2] | Potency [3] | Potency [4] | Potency [5] | Potency [6] | outcome [7] | outcome [8] | Potency [9] | caspase-3 activation [10] -0.104% | outcome [11] | outcome [12] | Potency [13] | Potency [14] | Potency [15] | Potency [16] | max response [17] -2.05% | max response [18] 0.928% | max response [19] -7.69% | Potency [20]

OC1CCCCC1
inactive: Potency [1] > 92 µM | Potency [2] | Potency [3] | Potency [4] | Potency [5] | Potency [6] | outcome [7] | outcome [8] | Potency [9] | caspase-3 activation [10] -0.682% | outcome [11] | outcome [12] | Potency [13] | Potency [14] | Potency [15] | Potency [16] | max response [17] -5.19% | max response [18] 16.5% | max response [19] 10.8% | Potency [20]
